Experimental data taken from paper PMC7862700, “An all-to-all approach to the identification of sequence-specific readers for epigenetic DNA modifications on cytosine”.

Legend:
Test in all cases: DAPPL (digital affinity profiling via proximity ligation, sequencing); 10 mM Tris-HCl pH 7.5, 50 mM NaCl, 1 mM DTT, 4% glycerol, room temperature, 30 min; GST-TFs on glutathione beads, 16-mer random dsDNA library, 0.1% formaldehyde crosslink after washing; high values mean tight binding
Conditions in all cases: protein: recombinant; tags: N-terminal GST; dsDNA, one strand shown
ERF = target: T1, ERF (Homo sapiens, UniProt P50548 1-548)
T1 sequence: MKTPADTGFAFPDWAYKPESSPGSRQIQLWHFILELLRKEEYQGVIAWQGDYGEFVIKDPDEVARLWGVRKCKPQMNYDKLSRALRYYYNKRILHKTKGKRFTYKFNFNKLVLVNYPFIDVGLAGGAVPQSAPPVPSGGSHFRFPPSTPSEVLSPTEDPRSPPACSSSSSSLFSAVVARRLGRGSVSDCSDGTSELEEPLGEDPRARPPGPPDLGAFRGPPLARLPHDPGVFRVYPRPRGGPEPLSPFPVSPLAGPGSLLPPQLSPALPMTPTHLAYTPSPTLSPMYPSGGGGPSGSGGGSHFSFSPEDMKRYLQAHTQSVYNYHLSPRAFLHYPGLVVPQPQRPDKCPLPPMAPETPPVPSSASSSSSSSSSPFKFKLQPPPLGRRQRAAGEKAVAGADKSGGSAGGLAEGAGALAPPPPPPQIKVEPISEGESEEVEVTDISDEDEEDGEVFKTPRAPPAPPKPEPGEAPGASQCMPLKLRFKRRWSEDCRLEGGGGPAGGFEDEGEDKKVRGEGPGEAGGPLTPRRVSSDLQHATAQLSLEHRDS
Procedure, shortened: (§1)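 Yeast served to express human transcription factors as GST fusions, which were then captured on glutathione beads and labelled with DNA barcodes. Pooled with a tag-only sample, they were incubated with 200 nmole of a 16-mer random double-stranded DNA library for 30 min at room temperature in Tris/NaCl/DTT/glycerol buffer, washed, crosslinked with 0.1% formaldehyde, ligated by proximity, amplified by PCR and sequenced. Dividing each hexamer's read frequency for a factor by its frequency for the tag-only sample gives the binding signal.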

ETV3L = target: T2, ETV3L (Homo sapiens, UniProt Q6ZN32 1-361)
T2 sequence: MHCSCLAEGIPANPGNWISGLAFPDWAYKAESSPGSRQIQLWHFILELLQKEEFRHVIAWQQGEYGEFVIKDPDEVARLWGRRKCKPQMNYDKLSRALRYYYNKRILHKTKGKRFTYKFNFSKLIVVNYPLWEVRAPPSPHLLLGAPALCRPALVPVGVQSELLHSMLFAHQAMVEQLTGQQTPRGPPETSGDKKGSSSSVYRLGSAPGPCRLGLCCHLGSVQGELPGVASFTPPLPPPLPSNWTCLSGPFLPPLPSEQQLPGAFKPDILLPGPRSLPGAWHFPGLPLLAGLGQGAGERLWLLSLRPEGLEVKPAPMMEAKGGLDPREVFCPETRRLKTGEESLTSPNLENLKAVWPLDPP
Procedure, shortened: as §1

ETS2 = target: T3, ETS2 (Homo sapiens, UniProt P15036 1-469)
T3 sequence: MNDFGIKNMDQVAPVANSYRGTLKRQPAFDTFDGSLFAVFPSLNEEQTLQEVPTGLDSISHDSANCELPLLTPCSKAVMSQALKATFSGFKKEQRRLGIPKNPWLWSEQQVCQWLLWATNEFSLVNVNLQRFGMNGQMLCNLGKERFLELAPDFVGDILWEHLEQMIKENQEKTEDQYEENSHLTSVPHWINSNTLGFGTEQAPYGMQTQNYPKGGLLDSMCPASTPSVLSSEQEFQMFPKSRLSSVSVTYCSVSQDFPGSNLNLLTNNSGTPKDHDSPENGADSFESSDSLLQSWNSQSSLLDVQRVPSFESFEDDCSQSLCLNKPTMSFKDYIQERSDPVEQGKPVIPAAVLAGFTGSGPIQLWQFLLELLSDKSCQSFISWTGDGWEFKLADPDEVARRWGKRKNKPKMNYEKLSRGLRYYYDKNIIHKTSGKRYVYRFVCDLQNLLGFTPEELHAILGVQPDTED
Procedure, shortened: as §1

SPDEF = target: T4, SPDEF (Homo sapiens, UniProt O95238 1-335)
T4 sequence: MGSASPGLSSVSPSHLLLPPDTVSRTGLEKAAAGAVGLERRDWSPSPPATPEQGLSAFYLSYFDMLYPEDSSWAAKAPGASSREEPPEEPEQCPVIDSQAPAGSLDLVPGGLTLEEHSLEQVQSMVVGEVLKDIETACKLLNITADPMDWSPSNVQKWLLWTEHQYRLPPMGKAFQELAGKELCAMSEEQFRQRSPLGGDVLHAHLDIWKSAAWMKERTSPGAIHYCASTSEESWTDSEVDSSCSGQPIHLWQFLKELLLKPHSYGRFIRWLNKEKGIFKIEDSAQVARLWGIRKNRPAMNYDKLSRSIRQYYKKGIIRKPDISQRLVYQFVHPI
Procedure, shortened: as §1

ETV7 = target: T5, ETV7 (Homo sapiens, UniProt Q9Y603 1-341)
T5 sequence: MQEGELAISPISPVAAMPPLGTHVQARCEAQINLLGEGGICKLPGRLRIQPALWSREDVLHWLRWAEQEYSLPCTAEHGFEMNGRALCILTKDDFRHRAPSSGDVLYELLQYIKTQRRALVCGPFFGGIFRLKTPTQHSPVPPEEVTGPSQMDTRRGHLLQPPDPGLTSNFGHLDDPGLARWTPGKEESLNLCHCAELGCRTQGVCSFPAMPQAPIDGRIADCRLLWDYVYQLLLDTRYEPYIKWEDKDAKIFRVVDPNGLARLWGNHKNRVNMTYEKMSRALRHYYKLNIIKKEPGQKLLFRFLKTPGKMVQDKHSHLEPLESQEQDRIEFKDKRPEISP
Procedure, shortened: as §1

ELF5 = target: T6, ELF5 (Homo sapiens, UniProt Q9UKW6-2 1-255)
T6 sequence: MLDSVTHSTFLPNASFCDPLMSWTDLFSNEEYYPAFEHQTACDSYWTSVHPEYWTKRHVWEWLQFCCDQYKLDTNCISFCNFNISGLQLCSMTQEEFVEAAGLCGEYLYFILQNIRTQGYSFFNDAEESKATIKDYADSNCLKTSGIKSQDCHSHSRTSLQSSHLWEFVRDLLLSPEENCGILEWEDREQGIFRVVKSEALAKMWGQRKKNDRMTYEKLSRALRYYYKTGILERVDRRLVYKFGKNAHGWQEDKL
Procedure, shortened: as §1

ETV3 = target: T7, ETV3 (Homo sapiens, UniProt P41162-2 1-143)
T7 sequence: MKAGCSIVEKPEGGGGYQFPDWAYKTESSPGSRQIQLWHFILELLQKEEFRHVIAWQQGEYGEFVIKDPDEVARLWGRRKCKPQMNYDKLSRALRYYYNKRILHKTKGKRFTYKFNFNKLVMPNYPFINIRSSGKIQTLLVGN
Procedure, shortened: as §1

ETV6 = ETV6 (Homo sapiens, UniProt P41212 1-452)
Procedure, shortened: as §1

ETV6, sequence (P41212 whole entry): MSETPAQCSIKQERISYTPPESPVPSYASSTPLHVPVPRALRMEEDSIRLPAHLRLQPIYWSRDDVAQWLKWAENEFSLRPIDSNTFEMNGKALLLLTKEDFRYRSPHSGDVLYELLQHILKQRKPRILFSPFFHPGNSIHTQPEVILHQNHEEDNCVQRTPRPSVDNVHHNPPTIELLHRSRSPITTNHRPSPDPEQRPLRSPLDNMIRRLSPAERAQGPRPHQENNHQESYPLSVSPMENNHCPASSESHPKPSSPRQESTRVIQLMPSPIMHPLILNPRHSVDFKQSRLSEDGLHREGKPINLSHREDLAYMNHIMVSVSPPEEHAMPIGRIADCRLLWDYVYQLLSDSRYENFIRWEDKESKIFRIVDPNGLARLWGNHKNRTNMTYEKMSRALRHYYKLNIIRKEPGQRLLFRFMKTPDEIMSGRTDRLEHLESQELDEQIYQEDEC

| Sequence | binding signal (ERF) | binding signal (ETV3L) | binding signal (ETS2) | binding signal (SPDEF) | binding signal (ETV7) | binding signal (ELF5) | binding signal (ETV3) | binding signal (ETV6) |
| --- | --- | --- | --- | --- | --- | --- | --- | --- |
| TATGGT | 1.18 fold enrichment (6-mer frequency, TF over GST control) | 1.24 fold enrichment (6-mer frequency, TF over GST control) | 1.33 fold enrichment (6-mer frequency, TF over GST control) | 1.35 fold enrichment (6-mer frequency, TF over GST control) | 1.21 fold enrichment (6-mer frequency, TF over GST control) | 1.24 fold enrichment (6-mer frequency, TF over GST control) | 1.34 fold enrichment (6-mer frequency, TF over GST control) | 1.24 fold enrichment (6-mer frequency, TF over GST control) |
| ATGGAC | 1.13 fold enrichment (6-mer frequency, TF over GST control) | 1.21 fold enrichment (6-mer frequency, TF over GST control) | 1.24 fold enrichment (6-mer frequency, TF over GST control) | 1.17 fold enrichment (6-mer frequency, TF over GST control) | 1.02 fold enrichment (6-mer frequency, TF over GST control) | 1.13 fold enrichment (6-mer frequency, TF over GST control) | 1.2 fold enrichment (6-mer frequency, TF over GST control) | 1.2 fold enrichment (6-mer frequency, TF over GST control) |
| CGCACT | 1.21 fold enrichment (6-mer frequency, TF over GST control) | 1.29 fold enrichment (6-mer frequency, TF over GST control) | 1.18 fold enrichment (6-mer frequency, TF over GST control) | 1.1 fold enrichment (6-mer frequency, TF over GST control) | 1.27 fold enrichment (6-mer frequency, TF over GST control) | 1.23 fold enrichment (6-mer frequency, TF over GST control) | 1.39 fold enrichment (6-mer frequency, TF over GST control) | 1.25 fold enrichment (6-mer frequency, TF over GST control) |
| CTAAAA | 1.2 fold enrichment (6-mer frequency, TF over GST control) | 1.2 fold enrichment (6-mer frequency, TF over GST control) | 1.21 fold enrichment (6-mer frequency, TF over GST control) | 1.19 fold enrichment (6-mer frequency, TF over GST control) | 1.1 fold enrichment (6-mer frequency, TF over GST control) | 1.11 fold enrichment (6-mer frequency, TF over GST control) | 1.12 fold enrichment (6-mer frequency, TF over GST control) | 1.15 fold enrichment (6-mer frequency, TF over GST control) |
| TGCCGC | 1.32 fold enrichment (6-mer frequency, TF over GST control) | 1.22 fold enrichment (6-mer frequency, TF over GST control) | 1.33 fold enrichment (6-mer frequency, TF over GST control) | 1.15 fold enrichment (6-mer frequency, TF over GST control) | 1.22 fold enrichment (6-mer frequency, TF over GST control) | 1.22 fold enrichment (6-mer frequency, TF over GST control) | 1.36 fold enrichment (6-mer frequency, TF over GST control) | 1.27 fold enrichment (6-mer frequency, TF over GST control) |
| GCTTAG | 1.2 fold enrichment (6-mer frequency, TF over GST control) | 1.12 fold enrichment (6-mer frequency, TF over GST control) | 1.11 fold enrichment (6-mer frequency, TF over GST control) | 1.17 fold enrichment (6-mer frequency, TF over GST control) | 1.13 fold enrichment (6-mer frequency, TF over GST control) | 1.01 fold enrichment (6-mer frequency, TF over GST control) | 1.19 fold enrichment (6-mer frequency, TF over GST control) | 1.07 fold enrichment (6-mer frequency, TF over GST control) |
| CCCACA | 1.12 fold enrichment (6-mer frequency, TF over GST control) | 1.1 fold enrichment (6-mer frequency, TF over GST control) | 1.13 fold enrichment (6-mer frequency, TF over GST control) | 1.22 fold enrichment (6-mer frequency, TF over GST control) | 1.05 fold enrichment (6-mer frequency, TF over GST control) | 1.13 fold enrichment (6-mer frequency, TF over GST control) | 1.1 fold enrichment (6-mer frequency, TF over GST control) | 1.14 fold enrichment (6-mer frequency, TF over GST control) |
